Consider four compounds from publication PMC11062922 (Nature Chemical Biology, 2023).

Structures are written as SMILES.

Conditions in all cases: read-out: apparent Kd; compound concentrations:100 nM and 1000 nM (sheet 'Samples'); n = 1
Experiment [1] relates to AURKB. On the set-up: species or system human, MV4-11 + K-562 + COLO205 + SK-N-BE2 + OVCAR-8.
Experiment [2] relates to BMP2K. On the set-up: species or system human, MV4-11 + K-562 + COLO205 + SK-N-BE2 + OVCAR-8.
Experiment [3] has as its system CSNK2A1;CSNK2A3. On the set-up: species or system human, MV4-11 + K-562 + COLO205 + SK-N-BE2 + OVCAR-8.
Experiment [4] relates to CSNK2A2. On the set-up: species or system human, MV4-11 + K-562 + COLO205 + SK-N-BE2 + OVCAR-8.
The test system of experiment [5] is JAK1. On the set-up: species or system human, MV4-11 + K-562 + COLO205 + SK-N-BE2 + OVCAR-8.
Experiment [6] concerns the target Q6ZSR9 (human, UniProt Q6ZSR9). On the set-up: species or system MV4-11 + K-562 + COLO205 + SK-N-BE2 + OVCAR-8.
For experiment [7], the system named is BMPR1B. On the set-up: species or system human, MV4-11 + K-562 + COLO205 + SK-N-BE2 + OVCAR-8.
Experiment [8] deals with DDR1. On the set-up: species or system human, MV4-11 + K-562 + COLO205 + SK-N-BE2 + OVCAR-8.
The test system of experiment [9] is IRAK3. On the set-up: species or system human, MV4-11 + K-562 + COLO205 + SK-N-BE2 + OVCAR-8.
Experiment [10] deals with MAPK10. On the set-up: species or system human, MV4-11 + K-562 + COLO205 + SK-N-BE2 + OVCAR-8.
For experiment [11], the system named is MAPK11. On the set-up: species or system human, MV4-11 + K-562 + COLO205 + SK-N-BE2 + OVCAR-8.
In experiment [12] the test system is MAPK14. On the set-up: species or system human, MV4-11 + K-562 + COLO205 + SK-N-BE2 + OVCAR-8.
Experiment [13] deals with MAPK8. On the set-up: species or system human, MV4-11 + K-562 + COLO205 + SK-N-BE2 + OVCAR-8.
The test system of experiment [14] is MAPK9. On the set-up: species or system human, MV4-11 + K-562 + COLO205 + SK-N-BE2 + OVCAR-8.
The test system of experiment [15] is MAPKAPK2. On the set-up: species or system human, MV4-11 + K-562 + COLO205 + SK-N-BE2 + OVCAR-8.
The test system of experiment [16] is PIK3CD. On the set-up: species or system human, MV4-11 + K-562 + COLO205 + SK-N-BE2 + OVCAR-8.
The test system of experiment [17] is CDK16. On the set-up: species or system human, MV4-11 + K-562 + COLO205 + SK-N-BE2 + OVCAR-8.
Experiment [18] deals with CDK17. On the set-up: species or system human, MV4-11 + K-562 + COLO205 + SK-N-BE2 + OVCAR-8.
Experiment [19] relates to CDK2. On the set-up: species or system human, MV4-11 + K-562 + COLO205 + SK-N-BE2 + OVCAR-8.
Experiment [20] concerns CLK4. On the set-up: species or system human, MV4-11 + K-562 + COLO205 + SK-N-BE2 + OVCAR-8.
The subject of experiment [21] is PAK4. On the set-up: species or system human, MV4-11 + K-562 + COLO205 + SK-N-BE2 + OVCAR-8.
Experiment [22] has as its system STK3. On the set-up: species or system human, MV4-11 + K-562 + COLO205 + SK-N-BE2 + OVCAR-8.
Experiment [23] has as its system STK4. On the set-up: species or system human, MV4-11 + K-562 + COLO205 + SK-N-BE2 + OVCAR-8.
Experiment [24] has as its system CDK6. On the set-up: species or system human, MV4-11 + K-562 + COLO205 + SK-N-BE2 + OVCAR-8.
Experiment [25] concerns CDK9. On the set-up: species or system human, MV4-11 + K-562 + COLO205 + SK-N-BE2 + OVCAR-8.
For experiment [26], the system named is CDKL5. On the set-up: species or system human, MV4-11 + K-562 + COLO205 + SK-N-BE2 + OVCAR-8.
The test system of experiment [27] is GSK3A. On the set-up: species or system human, MV4-11 + K-562 + COLO205 + SK-N-BE2 + OVCAR-8.
Experiment [28] relates to GSK3B. On the set-up: species or system human, MV4-11 + K-562 + COLO205 + SK-N-BE2 + OVCAR-8.
Experiment [29] deals with ICK. On the set-up: species or system human, MV4-11 + K-562 + COLO205 + SK-N-BE2 + OVCAR-8.
For experiment [30], the system named is PIM2. On the set-up: species or system human, MV4-11 + K-562 + COLO205 + SK-N-BE2 + OVCAR-8.
Experiment [31] deals with RIOK2. On the set-up: species or system human, MV4-11 + K-562 + COLO205 + SK-N-BE2 + OVCAR-8.

Sequence of Q6ZSR9 (Q6ZSR9 whole entry, looked up): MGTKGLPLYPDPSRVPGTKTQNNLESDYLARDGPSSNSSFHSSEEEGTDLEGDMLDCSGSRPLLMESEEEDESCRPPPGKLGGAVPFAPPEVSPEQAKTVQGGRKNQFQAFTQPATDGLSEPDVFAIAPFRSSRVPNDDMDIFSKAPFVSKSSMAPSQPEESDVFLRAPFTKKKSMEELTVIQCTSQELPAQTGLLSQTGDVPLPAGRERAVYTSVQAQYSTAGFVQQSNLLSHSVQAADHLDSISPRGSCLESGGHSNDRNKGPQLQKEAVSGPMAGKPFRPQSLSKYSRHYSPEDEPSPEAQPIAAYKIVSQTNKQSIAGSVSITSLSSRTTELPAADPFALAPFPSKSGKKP

On to `NC(=O)Nc1sc(-c2ccc(F)cc2)cc1C(N)=O` [GW789449X], for which the potency estimated from few doses in [1] was 1310 nM; in experiment [2], 1260 nM; in experiment [3] it was 1730 nM; in experiment [4] it was 1130 nM; in [5], 711 nM; in experiment [6], 1370 nM.

`CCn1c(=O)c(Oc2ccc(F)cc2F)cc2cnc(NC3CCOCC3)nc21` [RO4367438-000]: the potency estimated from few doses in experiment [7] is 867 nM; in experiment [8], 1510 nM; in [9], 1240 nM; in [10], 45.1 nM; in experiment [11], 89.8 nM; in experiment [12], 2.49 nM. Further, the potency estimated from few doses in [13] is 153 nM; in [14], 46.5 nM; in experiment [15], 8.81 nM; in experiment [16], 13.5 nM.

As to `COc1cc(F)c(F)cc1C(=O)c1cnc(NC2CCN(S(C)(=O)=O)CC2)nc1N` [RO4595655-000], the potency estimated from few doses in experiment [17] is 1510 nM; in [18], 1840 nM; in experiment [19] it was 1210 nM; in experiment [20], 1430 nM; in experiment [21], 1340 nM; in experiment [22] it was 2300 nM. The potency estimated from few doses in experiment [23] is 1690 nM.

Consider `CN1CCC(C(=O)Nc2n[nH]c3nc(-c4ccc(O)cc4)c(Br)cc23)CC1` [SB-732881], for which the potency estimated from few doses in experiment [17] was 565 nM; in experiment [18] it was 914 nM; in experiment [24], 1480 nM; in experiment [25], 400 nM; in experiment [26] it was 852 nM; in experiment [27] it was 3.34 nM. The potency estimated from few doses is 10.4 nM in [28], 1230 nM in experiment [29], 1660 nM in [30] and 2210 nM in experiment [31].
